Assay results: PubChem BioAssay (NCI)
This is part of a sample that, as a whole, favours compounds with a hit. Of some 79,000 tested, about 15% had one in any assay. A number with no mark means an inactive call. The source made the active and inactive calls. No stated cut-off is given here; in the data, active means growth inhibition above about 70%; inactive means the rest.

Tests used:
[1] = NCI Yeast Anticancer Drug Screen. Data for the rad50 strain (AID 155);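 further: 0% = growth of vehicle-only cultures of the same strain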; settings: S. cerevisiae rad50 strain growth inhibition, active compounds read high
Procedure, shortened: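 Relative growth inhibition (compound vs vehicle) was measured in yeast with a defined repair-gene alteration.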

[2] = NCI Yeast Anticancer Drug Screen. Data for the mec2-1 strain (AID 157); settings: S. cerevisiae mec2-1 strain, active compounds read high
Procedure, shortened: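 Mutant yeast (mec2-1) grown with compound; growth inhibition relative to vehicle control reported.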

[3] = NCI Yeast Anticancer Drug Screen. Data for the sgs1 mgt1 strain (AID 161);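 further: 0% = growth of cultures given vehicle only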; settings: S. cerevisiae sgs1 mgt1 strain, active compounds read high
Procedure, shortened: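 Growth of a repair-deficient yeast mutant was monitored after compound treatment and expressed as inhibition relative to vehicle-treated cultures.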

[4] = NCI Yeast Anticancer Drug Screen. Data for the cln2 rad14 strain (AID 165);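 further: 0% = growth equal to vehicle treated cultures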; settings: S. cerevisiae cln2 rad14 strain, active compounds read high
Procedure, shortened: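 Readout is yeast growth inhibition versus vehicle-treated controls, using a strain with cln2 and rad14 alterations exposed to compound.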

[5] = NCI Yeast Anticancer Drug Screen. Data for the bub3 strain (AID 167); settings: S. cerevisiae bub3 mutant strain, active compounds read high
Procedure, shortened: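 Screening used yeast with an engineered genetic alteration affecting cell cycle control. Compound-exposed cultures were compared with vehicle cultures, and reduced growth was taken as inhibition.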

[6] = NCI Yeast Anticancer Drug Screen. Data for the mlh1 rad18 strain (AID 175); settings: S. cerevisiae mlh1 rad18 strain growth inhibition, active compounds read high
Procedure, shortened: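 Genetically defined yeast (DNA repair-deficient) exposed to compounds; growth inhibition determined relative to vehicle.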

[7] = at 5.0 µM (retest, dose inferred, filed as 0.5)
[8] = at 50.0 µM (retest, dose inferred, filed as 5.0)

Structure (SMILES)	growth inhibition [1, 7]	growth inhibition [1, 8]	growth inhibition ([1]; at 50.0 µM)	growth inhibition [2, 7]	growth inhibition [2, 8]	growth inhibition ([2]; at 50.0 µM)	growth inhibition [3, 7]	growth inhibition [3, 8]	growth inhibition ([3]; at 50.0 µM)	growth inhibition [4, 7]	growth inhibition [4, 8]	growth inhibition ([4]; at 50.0 µM)	growth inhibition [5, 7]	growth inhibition [5, 8]	growth inhibition ([5]; at 50.0 µM)	growth inhibition [6, 7]	growth inhibition [6, 8]	growth inhibition ([6]; at 50.0 µM)
COc1ccc(C2=C(Cl)C(=O)N(c3ccc(O)cc3)C(=O)C2(Cl)Cl)cc1	18%	99% (active)	57.7%	13%	99% (active)	59.7%	31%	99% (active)	57.2%	4%	98% (active)	58%	3%	99% (active)	47.9%	15%	98% (active)	58.2%
COc1ccc(/C=C/c2ccnnc2)c(OC)c1OC	-7%	6%	53.2%	-3%	8%	79.5% (active)	-6%	5%	28.6%	-4%	39%	52.8%	-5%	15%	39.3%	-6%	2%	93.7% (active)
c1cc[c]([Sn]([S]c2cccc3cccnc23)([c]2ccccc2)[c]2ccccc2)cc1	100% (active)	98% (active)	96.3% (active)	100% (active)	100% (active)	98.7% (active)	100% (active)	99% (active)	96.9% (active)	99% (active)	99% (active)	94.2% (active)	99% (active)	99% (active)	99% (active)	100% (active)	99% (active)	98.1% (active)
C/C=C(/CCC1NCCC2c3ccccc3NC12)[Si](C)(C)C (configuration not stated)	1%	8%	10.2%	-5%	8%	7.15%	-2%	37%	59.6%	-5%	0%	0.15%	-3%	15%	5.6%	-4%	37%	44.5%
CCOC(=O)Cc1csc(/C=C/c2ccc(OC)c(OC)c2)n1	-15%	8%	17.2%	-1%	20%	11.8%	-13%	14%	6.9%	3%	37%	-37.2%	7%	8%	-12.7%	1%	18%	21.4%
COc1ccc2ccc(OC)c(C=O)c2c1	-158%	-119%	97.5% (active)	-50%	-111%	10.2%	-65%	-60%	-1%	-63%	-58%	-28.2%	-67%	-74%	-25.6%	-144%	-107%	63.5%
COC(=O)C1=C(C)NC(c2ccc(OC)cc2OC)C(C(=O)OC)=C1C (configuration not stated)	4%	21%	68.7%	3%	11%	25.6%	1%	14%	76.8% (active)	-3%	4%	25.6%	1%	16%	49.7%	-1%	24%	58%
CC1(CO)CCCC2(C)C3=C(CCCC3)CCC12 (configuration not stated)	-102%	94% (active)	-3.55%	-56%	96% (active)	52.1%	-60%	96% (active)	46.1%	-60%	95% (active)	10.1%	-67%	95% (active)	42%	-108%	95% (active)	46.4%
C1=Nc2ccccc2C=Nc2ccccc2C=Nc2ccccc2C=Nc2ccccc21.[Cl-].[Pt+2]	55%	93% (active)	85% (active)	80% (active)	97% (active)	82.2% (active)	36%	89% (active)	76.8% (active)	25%	69%	60%	75% (active)	87% (active)	74.7% (active)	63%	97% (active)	81.4% (active)
CCOC(=O)c1ccc(NC(=O)O/N=C(/Cl)CC)cc1	4%	83% (active)	67%	-7%	71% (active)	78.5% (active)	-26%	75% (active)	80.1% (active)	35%	51%	64.8%	-40%	51%	63.8%	8%	86% (active)	69.7%
Cc1c(N)nc(C(CC(N)=O)NCC(N)C(N)=O)nc1C(=O)NC(C(=O)NC(C)C(O)C(C)C(=O)NC(C(=O)NCCc1nc(-c2nc(C(=O)NCCCNC(C)c3ccccc3)cs2)cs1)C(C)O)C(OC1OC(CO)C(O)C(O)C1OC1OC(CO)C(O)C(OC(N)=O)C1O)c1cnc[nH]1 (configuration not stated)	97% (active)	98% (active)	92.2% (active)	97% (active)	99% (active)	93.5% (active)	95% (active)	98% (active)	93.5% (active)	85% (active)	93% (active)	90.4% (active)	93% (active)	98% (active)	93.3% (active)	98% (active)	99% (active)	92.2% (active)
CC(C)CC(NC(=O)SCc1ccccc1)C(=O)O (configuration not stated)	-2%	35%	3.35%	-12%	-5%	1.6%	-1%	-1%	3%	5%	8%	15.4%	2%	1%	-5.95%	3%	24%	14.8%
Cc1[nH]c2c(C)cccc2c1C1Cc2ccccc2N1 (configuration not stated)	3%	99% (active)	98.4% (active)	-1%	99% (active)	98.8% (active)	-12%	98% (active)	98.8% (active)	-5%	98% (active)	98.5% (active)	6%	98% (active)	98.7% (active)	4%	98% (active)	98.2% (active)
Cc1ccc(NC(=O)/C(CC(=O)c2sc(Nc3ccc(Cl)c(Cl)c3)nc2C)=N\Nc2ccc([N+](=O)[O-])cc2[N+](=O)[O-])c(C)c1	1%	97% (active)	97.7% (active)	-4%	96% (active)	98.3% (active)	5%	93% (active)	94.5% (active)	0%	98% (active)	97.1% (active)	-10%	99% (active)	96.8% (active)	5%	96% (active)	96.8% (active)
C[N+]1(Cc2ccc([N+](=O)[O-])cc2)CCC[C@H]1c1ccc[n+](Cc2ccc([N+](=O)[O-])cc2)c1 (some centres not stated)	0%	27%	10.2%	-1%	13%	8.85%	-15%	-2%	65.1%	-7%	0%	63.2%	2%	11%	9.65%	-28%	24%	84.6% (active)
Cc1cc(/C=N/Nc2ccc3cccc(O)c3n2)c(O)c2ncccc12	40%	98% (active)	99.1% (active)	41%	98% (active)	99% (active)	51%	99% (active)	99.1% (active)	21%	99% (active)	98.7% (active)	17%	99% (active)	99.2% (active)	58%	98% (active)	97% (active)
CCOC(=O)C1=C(c2ccccc2)c2ccccc2OC1C(=O)O (configuration not stated)	8%	38%	26.5%	22%	60%	14.8%	16%	64%	19.5%	2%	38%	59.9%	16%	29%	32.5%	34%	78% (active)	55.8%
Cc1ccc(N=Nc2c(C)c(C#N)c(=S)n(C3OC(CO)C(O)C(O)C3O)c2-c2ccccc2)cc1 (configuration not stated)	-8%	-2%	35%	-5%	2%	50.5%	-1%	12%	65.2%	12%	15%	46%	-4%	-10%	42%	-17%	21%	68.8%
Fc1cccc2c1cc1ccc3cccc4ccc2c1c34	-1%	-11%	89.2% (active)	0%	-6%	40.4%	-5%	-14%	83.5% (active)	-3%	-4%	61.7%	0%	-6%	87.5% (active)	-5%	-6%	91.2% (active)
